Assay outcomes as filed in PubChem BioAssay.
This is a sample that favours compounds with a hit; in the whole collection about 19% have one here.
DT40 TDP1 no CPT: qHTS for Inhibitors of human tyrosyl-DNA phosphodiesterase 1 (TDP1): qHTS in cells in absence of CPT; AID 686978, 2013; actives 15% (n = 420,000); Potency, µM (titrated, usually from 46.2 µM), most hits filed as inhibitors; DT40 Tdp1-/- hTDP1 cells, no CPT, ATP luminescence, 48 h; further: nearly all actives have a fitted effect of over 55% in size
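Stably hTDP1-transfected Tdp1-null chicken DT40 cells were treated with library compounds minus camptothecin and grown for at least 48 hr at 37 °C, after which cellular ATP was quantified by luminescence.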
TDP1 cell CPT: DT40-hTDP1 cell growth loss with CPT; chicken DT40 Tdp1-/-;hTDP1 cells + 20 nM CPT, ATP luminescence, 48 h; Potency, µM (doses to about 46.2 µM), usual class: inhibitors; actives 12% (n = 420,000); further: nearly all actives have a fitted effect of over 55% in size
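Cell growth measured by CellTiter-Glo luminescence after a minimum 48 h, 37 C compound exposure with 20 nM CPT in Tdp1-knockout DT40 cells stably expressing hTDP1, seeded 400/well; qHTS titration format.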
IL1B secr inh: blocks inflammasome-driven IL-1 beta release | actives 4.7% (n = 360,000) | THP-1 LPS/ATP IL-1B secretion, AlphaLISA, 16 h; hits give low values | activity change, % at 57.5 µM | AID 743279; in the data active means activity change below about -50%; inconclusive means mostly about -30% to -49%
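THP-1 cells pretreated 1 hr with compounds (up to 57.5 uM final), then stimulated with LPS (250 ng/mL final) plus ATP (1.25 mM final); secreted IL-1B measured by AlphaLISA after 16 hr, decreased signal indicating inhibition.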
HT1080NT lethal: kills 2HG-producing HT-1080-NT fibrosarcoma cells; HT-1080-NT fibrosarcoma viability, CellTiter-Glo ATP luminescence, 48 h; Potency, µM (doses to about 46.1 µM), usual class: cytotoxic; actives 1.6% (n = 360,000); AID 686970;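 further: NT is the 2HG producing partner of a matched IDH1 knockdown line; nearly all actives have a fitted effect of over 55% in size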
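Luminescent CellTiter-Glo readout after 48 hours of compound exposure at 37 degrees C defined viability of HT-1080-NT cells. Activity was normalized to DMSO wells and cell-free media wells; concentration-response curves were fitted and assigned curve classes.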
HT1080 IDH1KD tx: HT-1080 IDH1 knockdown cell toxicity (counter line); HT-1080 IDH1 knockdown viability, ATP luminescence, 48 h; Potency, µM (doses to about 46.1 µM), hits mostly cytotoxic; actives 2% (n = 360,000)
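After a 2 h attachment period, IDH1KD HT-1080 cells took pin-transferred compound for 48 h at 37 °C; ATP-based luminescence after 10 min room-temperature reagent incubation reported viability.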
Large screens that a line does not name were inactive. Unless noted, the call rests on the fitted dose curve; in most records, active means well fitted curve in the direction sought with a large enough effect; inconclusive means small, poorly fitted or top-dose-only effect, or another doubt; inactive means no such curve, though single readings can be large; an effect the other way counts as inactive or inconclusive.

CCN(CC)C(=O)[C@H]1C[C@H](CC(=O)NCCc2ccccn2)C(=O)N2CCc3c([nH]c4ccc(Cl)cc34)[C@]12C	DT40 TDP1 no CPT 20.6µM, TDP1 cell CPT inconclusive
CC(NC(=O)C12CC3CC(CC(C3)C1)C2)C(=O)N/N=C/C1=C(N2CCOCC2)C(=C\c2cccc([N+](=O)[O-])c2)/CC1 (configuration not stated)	DT40 TDP1 no CPT 12µM, TDP1 cell CPT inconclusive
Cc1cc(C)c(C)c(S(=O)(=O)N2CCN(C(=O)c3ccncc3)CC2)c1C	TDP1 cell CPT inconclusive
CN(NS(=O)(=O)c1ccc(Br)cc1)c1nc(C(F)(F)F)nc2ccccc12	DT40 TDP1 no CPT inconclusive, TDP1 cell CPT 23µM, IL1B secr inh -55, HT1080NT lethal inconclusive, HT1080 IDH1KD tx 18µM
COc1ccc(CCC(=O)NCc2ccc3c(c2)CCN3C(=O)c2cccc(C)c2)cc1	DT40 TDP1 no CPT 4.6µM, TDP1 cell CPT 5.8µM (no result: IL1B secr inh, HT1080NT lethal, HT1080 IDH1KD tx)
COc1cc(CCC(=O)NCc2ccc3c(c2)CCN3C(=O)c2cccc(C)c2)cc(OC)c1OC	DT40 TDP1 no CPT inconclusive (no result: IL1B secr inh, HT1080NT lethal, HT1080 IDH1KD tx)
CCC1=C(OC(=O)N(CC)CC)N2C(=O)OC(=NCCOC)[C@]2(Cc2ccccc2)[C@H]2C1=CC[C@H]1C(=O)N(CC)C(=O)[C@H]12	none
CC1(C(=O)NS(=O)(=O)c2cccc(OC(F)F)c2)CCN1C(=O)Cc1ccccc1 (configuration not stated)	none
COCC(=O)N/N=C\c1ccccc1OC/C=C/c1ccccc1	DT40 TDP1 no CPT 26µM, TDP1 cell CPT inconclusive, HT1080 IDH1KD tx inconclusive
CN(c1ccccc1)S(=O)(=O)c1cccc(NC(=O)c2cccc(C#N)c2)c1	DT40 TDP1 no CPT 15µM, TDP1 cell CPT inconclusive, IL1B secr inh inconclusive
CC(=O)N(C1=C(N)C(=O)c2ccccc2C1=O)C(C)C	DT40 TDP1 no CPT inconclusive, TDP1 cell CPT inconclusive
CCCN1C2CCCC1CC(NC(=O)Nc1ccc(C(C)C)cc1)C2 (configuration not stated)	DT40 TDP1 no CPT inconclusive, TDP1 cell CPT 23µM
Cc1cc(NC(=O)CSc2nc3ccccc3cc2C#N)no1	none
Cc1ccc(CSc2ccc3nnc(-c4cccnc4)n3n2)cc1	DT40 TDP1 no CPT 4.1µM, TDP1 cell CPT 21µM
COc1cc(=O)n2c(c1C(=O)NCc1ccco1)CCN(Cc1ccc3ccccc3c1)CC2	none (no result: IL1B secr inh, HT1080NT lethal, HT1080 IDH1KD tx)
COc1ccc(-c2cc(C(=O)OCC(=O)Nc3cc(C)on3)c3ccccc3n2)cc1OC	none
COc1ccc(-c2c(C)nc(N)nc2-c2ccc(OCc3ccc(C)cc3)cc2O)cc1OC	DT40 TDP1 no CPT 5.8µM, TDP1 cell CPT inconclusive
CC(C)(C)NC(=O)C(C1CC1)n1c(-c2ccccc2)nc2ccccc21 (configuration not stated)	DT40 TDP1 no CPT 8.2µM, TDP1 cell CPT 10.3µM
CCN1C(=O)[C@H]2[C@@H](c3ccc(C(F)(F)F)cc3)N[C@]3(CCCN(Cc4ccc(OC)cc4)C3=O)[C@H]2C1=O	DT40 TDP1 no CPT 10.3µM, TDP1 cell CPT 20.6µM
COc1cc2c(cc1OC)CN(C(=O)CC1CC3CCC1C3)CC2 (configuration not stated)	DT40 TDP1 no CPT inconclusive, TDP1 cell CPT inconclusive
COC(=O)[C@]1(Cc2ccccc2)N[C@H](CN(C)C(=O)c2ccc(C(C)(C)C)cc2)[C@@H]2C(=O)N(Cc3ccccc3)C(=O)[C@@H]21	DT40 TDP1 no CPT 21µM, TDP1 cell CPT 15µM
O=C(O)/C=C/C(=O)c1ccc2c(c1)CCc1ccccc1-2	DT40 TDP1 no CPT 3.7µM, TDP1 cell CPT 4.1µM, IL1B secr inh -104, HT1080NT lethal 18µM, HT1080 IDH1KD tx inconclusive
O=C(C[C@@H]1C/C=C\C[C@H](Cc2ccc(F)cc2)C(=O)OC[C@@H]2CCCN2C1=O)N[C@H](CO)Cc1ccccc1	DT40 TDP1 no CPT 16.4µM, TDP1 cell CPT 18.4µM
O=C(COc1ccc(Cl)cc1)NCc1nnc(SCC(=O)N2CCCC2)o1	none
COc1ccc(OC)c(NC(=S)N2c3ccccc3CC2C)c1 (configuration not stated)	none
O=C1[C@@H]2[C@@H](CN3CN(c4ccccc4)N=C(c4ccccc4)[C@@]23c2ccccc2)C(=O)N1c1ccccc1	DT40 TDP1 no CPT 13µM, TDP1 cell CPT 5.8µM
COc1ccc(NC(=O)c2c([N+](=O)[O-])c(C(C)(C)C)nn2C)cc1	DT40 TDP1 no CPT inconclusive, TDP1 cell CPT inconclusive, IL1B secr inh -54
CC(C)Oc1ccc(-c2cc(C(=O)NCCN3CCOCC3)c3ccccc3n2)cc1	DT40 TDP1 no CPT inconclusive, TDP1 cell CPT inconclusive
CCc1ccc(NC(=O)Cn2c(=O)n(Cc3ccco3)c(=O)c3oc4ccccc4c32)cc1	none (no result: IL1B secr inh, HT1080NT lethal, HT1080 IDH1KD tx)
COCCCNC(=O)C1CCN(C(=O)c2cc3sccc3n2Cc2ccc(Cl)cc2)CC1	DT40 TDP1 no CPT 21µM, TDP1 cell CPT 13µM (no result: IL1B secr inh, HT1080NT lethal, HT1080 IDH1KD tx)
CC(=O)Nc1ccc(S(=O)(=O)NCCC(=O)OCC(=O)NNC(=O)c2ccccc2)cc1	none
CCOC(=O)C1CCCN(C(=O)c2ccc(OC)c(OC)c2)CC1 (configuration not stated)	none
C[C@H](CO)N1C[C@H](C)[C@@H](CN(C)C(=O)NC2CCCCC2)Oc2c(NC(=O)Nc3ccccc3)cccc2C1=O	IL1B secr inh inconclusive
CCc1ccccc1NC(=O)c1cc(S(=O)(=O)N2CCc3ccccc32)ccc1F	DT40 TDP1 no CPT 10µM, TDP1 cell CPT 16µM (no result: IL1B secr inh, HT1080NT lethal, HT1080 IDH1KD tx)
Nc1cc(=O)[nH]c(SCc2ccccc2)n1	none
CCCc1nc2ccc(Br)cn2c1Cc1ccccc1OC	DT40 TDP1 no CPT 0.82µM, TDP1 cell CPT 1.46µM, HT1080NT lethal inconclusive, HT1080 IDH1KD tx inconclusive
NC(=O)C1CCN(C2CC(=O)N(Cc3ccc(N4CCCC4=O)cc3)C2=O)CC1 (configuration not stated)	DT40 TDP1 no CPT inconclusive, TDP1 cell CPT 25.9µM
OC(COCCC12CC3CC(CC(C3)C1)C2)CN1CCCC1 (configuration not stated)	DT40 TDP1 no CPT inconclusive, TDP1 cell CPT 18.4µM, HT1080NT lethal inconclusive, HT1080 IDH1KD tx inconclusive
COc1cccc2cc(C(=O)Nc3ccccc3C)/c(=N/O)oc12	DT40 TDP1 no CPT 16µM, TDP1 cell CPT 16µM
COC(=O)N/N=C/c1cn(Cc2ccc(F)cc2)c2ccccc12	DT40 TDP1 no CPT inconclusive
CC(C)N1CCN(c2ccc(OCC3COC(Cn4cncn4)(c4ccc(Cl)cc4Cl)O3)cc2)CC1 (configuration not stated)	DT40 TDP1 no CPT inconclusive, TDP1 cell CPT inconclusive, IL1B secr inh -53
COc1cc(C(=O)Nc2ccc(C)cc2)c(-n2cnnn2)cc1OC	none
C=CCn1c(SCC(=O)NCc2ccco2)nc2sc3c(c2c1=O)CCCC3	none
CCCCCCCCN1C(=O)[C@H](CC(=O)NCc2cccc(C(F)(F)F)c2)C[C@@]2(C(=O)OC)CC(C)(C)CC=C12	DT40 TDP1 no CPT 10µM, TDP1 cell CPT 12µM, HT1080NT lethal inconclusive, HT1080 IDH1KD tx inconclusive
